# Assay results reported in the supplement of paper PMC8728848.
# The sample as a whole holds a higher share of the strongest signals than the screen did.
# B1: AAL (Aleuria aurantia) (protein)
# chain: MPTEFLYTSKIAAISWAATGGRQQRVYFQDLNGKIREAQRGGDNPWTGGSSQNVIGEAKLFSPLAAVTWKSAQGIQIRVYCVNKDNILSEFVYDGSKWITGQLGSVGVKVGSNSKLAALQWGGSESAPPNIRVYYQKSNGSGSSIHEYVWSGKWTAGASFGSTVPGTGIGATAIGPGRLRIYYQATDNKIREHCWDSNSWYVGGFSASASAGVSIAAISWGSTPQIRVYWQKGREELYEAAYGGSWNTPGQIKDASRPTPSLPDTFIAANSSGNIDISVFFQASGVSLQQWQWISGKGWSIGAVVPTGTPAGW
# Columns and labels:
# Assay in all cases: glycan array binding signal (z-score within array); higher = stronger binding
# Conditions in all cases: glycan notation: IUPAC condensed, linker removed; mutation: N224Q
# [1] = molecular target: Fuc(a1-2)Gal
# Outline: (§1)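 The Consortium for Functional Glycomics database supplied 3228 glycan arrays, of which those lacking an available protein sequence were dropped. The binding signal, a within-array Z-score, was averaged across arrays of the same protein sequence and across linkers. Negative scores can be read as non-binding.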
# [2] = molecular target: Fuc(a1-2)Gal(b1-3)GlcNAc(b1-3)GalNAc
# Outline: as §1
# [3] = molecular target: Fuc(a1-2)Gal(b1-3)[Fuc(a1-4)]GlcNAc(b1-2)Man(a1-3)[Fuc(a1-2)Gal(b1-3)[Fuc(a1-4)]GlcNAc(b1-2)Man(a1-6)]Man(b1-4)GlcNAc(b1-4)[Fuc(a1-6)]GlcNAc(b1-4)[Fuc(a1-6)]GlcNAc
# Outline: as §1
# [4] = molecular target: Fuc(a1-2)Gal(b1-4)Glc6S
# Outline: as §1
# [5] = molecular target: Fuc(a1-2)Gal(b1-4)GlcNAc(b1-3)Gal(b1-4)GlcNAc(b1-2)Man(a1-3)[Fuc(a1-2)Gal(b1-4)GlcNAc(b1-3)Gal(b1-4)GlcNAc(b1-2)Man(a1-6)]Man(b1-4)GlcNAc(b1-4)GlcNAc
# Outline: as §1
# [6] = molecular target: Fuc(a1-2)Gal(b1-4)[Fuc(a1-3)]GlcNAc
# Outline: as §1
# [7] = molecular target: Fuc(a1-2)Gal(b1-4)[Fuc(a1-3)]GlcNAc(b1-3)Gal(b1-4)[Fuc(a1-3)]GlcNAc
# Outline: as §1
# [8] = molecular target: Fuc(a1-2)Gal(b1-4)[Fuc(a1-3)]GlcNAc(b1-3)Gal(b1-4)[Fuc(a1-3)]GlcNAc(b1-3)Gal(b1-4)[Fuc(a1-3)]GlcNAc
# Outline: as §1
# [9] = molecular target: Fuc(a1-2)Gal6S(b1-4)Glc
# Outline: as §1
# [10] = molecular target: Fuc(a1-2)[Gal(a1-3)]Gal(b1-4)GlcNAc(b1-2)Man
# Outline: as §1
# [11] = molecular target: Fuc(a1-2)[Gal(a1-3)]Gal(b1-4)GlcNAc(b1-2)Man(a1-3)[Fuc(a1-2)[Gal(a1-3)]Gal(b1-4)GlcNAc(b1-2)Man(a1-6)]Man(b1-4)GlcNAc(b1-4)[Fuc(a1-6)]GlcNAc
# Outline: as §1
# [12] = molecular target: Fuc(a1-2)[Gal(a1-4)]Gal(b1-4)GlcNAc
# Outline: as §1
# [13] = molecular target: Fuc(a1-2)[GalNAc(a1-3)]Gal
# Outline: as §1
# [14] = molecular target: Fuc(a1-2)[GalNAc(a1-3)]Gal(b1-4)Glc
# Outline: as §1
# [15] = molecular target: Fuc(a1-2)[GalNAc(a1-3)]Gal(b1-4)GlcNAc(b1-3)GalNAc
# Outline: as §1
# [16] = molecular target: Fuc(a1-2)[GalNAc(a1-4)]Gal(b1-4)GlcNAc
# Outline: as §1
# [17] = molecular target: Fuc(a1-3)GlcNAc
# Outline: as §1
# [18] = molecular target: Fuc(a1-3)[Gal(b1-4)]GlcNAc(b1-2)Man
# Outline: as §1
# [19] = molecular target: Fuc(a1-3)[Gal(b1-4)]GlcNAc(b1-3)Gal(b1-4)[Fuc(a1-3)]GlcNAc
# Outline: as §1
# [20] = molecular target: Fuc(a1-3)[Gal(b1-4)]GlcNAc(b1-6)[Gal(b1-3)GlcNAc(b1-3)]Gal(b1-4)Glc
# Outline: as §1
# [21] = molecular target: Fuc(a1-3)[Gal(b1-4)]GlcNAc6S
# Outline: as §1
# [22] = molecular target: Fuc(a1-4)GlcNAc
# Outline: as §1
# [23] = molecular target: Fuc(b1-3)GlcNAc
# Outline: as §1
# [24] = molecular target: Gal(b1-3)GalNAc(a1-3)[Fuc(a1-2)]Gal(b1-4)Glc
# Outline: as §1
# [25] = molecular target: Gal(b1-3)GlcNAc(b1-2)[Gal(b1-3)GlcNAc(b1-6)]Man(a1-6)[Gal(b1-3)GlcNAc(b1-2)Man(a1-3)]Man(b1-4)GlcNAc(b1-4)GlcNAc
# Outline: as §1
# [26] = molecular target: Gal(b1-3)GlcNAc(b1-6)Gal(b1-4)GlcNAc
# Outline: as §1
# [27] = molecular target: Gal(b1-3)GlcNAc6S
# Outline: as §1
# [28] = molecular target: Gal(b1-4)GlcNAc
# Outline: as §1
# [29] = molecular target: Gal(b1-4)GlcNAc(b1-2)Man(a1-3)[Gal(b1-4)GlcNAc(b1-2)Man(a1-6)]Man(b1-4)GlcNAc(b1-4)GlcNAc
# Outline: as §1
# [30] = molecular target: Gal(b1-4)GlcNAc(b1-2)Man(a1-3)[Gal(b1-4)GlcNAc(b1-2)Man(a1-6)]Man(b1-4)GlcNAc(b1-4)[Fuc(a1-6)]GlcNAc
# Outline: as §1
binder,measurement,setting,value
B1,glycan array binding signal (z-score),[1],4.67
same,glycan array binding signal (z-score),[2],-0.263
same,glycan array binding signal (z-score),[3],0.006
same,glycan array binding signal (z-score),[4],2.29
same,glycan array binding signal (z-score),[5],6.34
same,glycan array binding signal (z-score),[6],3.69
same,glycan array binding signal (z-score),[7],3.57
same,glycan array binding signal (z-score),[8],3.95
same,glycan array binding signal (z-score),[9],3.32
same,glycan array binding signal (z-score),[10],-0.285
same,glycan array binding signal (z-score),[11],-0.153
same,glycan array binding signal (z-score),[12],5.8
same,glycan array binding signal (z-score),[13],0.989
same,glycan array binding signal (z-score),[14],-0.309
same,glycan array binding signal (z-score),[15],-0.32
same,glycan array binding signal (z-score),[16],5.38
same,glycan array binding signal (z-score),[17],3.92
same,glycan array binding signal (z-score),[18],-0.29
same,glycan array binding signal (z-score),[19],1.96
same,glycan array binding signal (z-score),[20],0.019
same,glycan array binding signal (z-score),[21],-0.274
same,glycan array binding signal (z-score),[22],6.22
same,glycan array binding signal (z-score),[23],4.57
same,glycan array binding signal (z-score),[24],-0.303
same,glycan array binding signal (z-score),[25],-0.296
same,glycan array binding signal (z-score),[26],-0.317
same,glycan array binding signal (z-score),[27],-0.309
same,glycan array binding signal (z-score),[28],-0.324
same,glycan array binding signal (z-score),[29],-0.316
same,glycan array binding signal (z-score),[30],-0.216
